Results filed as inconclusive are left out. Entries that show only a call come without a potency. Activity calls are given as the source filed them. Calls come from the whole dose curve; as a rule, active = well fitted curve in the direction sought with a large enough effect; inconclusive = small, poorly fitted or top-dose-only effect, or effect the other way, or another doubt; inactive = no such curve, though single readings can be large or run the other way.
Experiment: Cell Viability Secondary Assay to Characterize qHTS Inhibitors of the Interaction of Thyroid Hormone Receptor and Steroid Receptor Coregulator 2
Settings: cell viability counter-screen, qHTS titration; series mostly up to 29.9 µM
Text: NIH Molecular Libraries Probe Production Network [MLPCN]
NIH Chemical Genomics Center [NCGC]
Assay Provider: R. Kip Guy, St. Jude Children's Research Hospital
Thyroid receptor (TR) regulates many homeostatic processes including basal metabolism, cardiovascular function, body weight, and lipid trafficking. TR modulators are potential therapeutics for obesity and hyperlipidemias but current thyroid analogs have undesirable side effects, particularly cardiac stimulation. This secondary assay characterized selected actives identified in the qHTS for Inhibitors of the Interaction of Thyroid Hormone Receptor and Steroid Receptor Coregulator 2. The human follicular thyroid carcinoma cell line WRO (kindly provided by Dr. M. D. Ringel) stably expresses TRbeta and a luciferase reporter gene fused to TR response element. The effect of compounds on the viability of these cells was assessed by measuring ATP levels. Compounds that reduce cell viability are likely cytotoxic.
NCGC Assay Protocol Summary:
Cells were maintained in RPMI 1640 culture medium supplemented with 10% heat-inactivated FBS, 0.33 mg/ml hygromycin, 0.33 mg/ml geneticin, 50 units/ml penicillin, 50 ug/ml streptomycin. Cells were harvested and resuspended at 330,000 cells/ml in assay medium (50% DMEM 50% F-12 medium without Phenol-Red (Cellgro #16-405-CV), L-glutamine, 10% heat inactivated and charcoal treated FBS, 100 uM non-essential amino acid, 50 units/ml penicillin, 50 ug/ml streptomycin). Cells were dispensed at 10,000 cells/30 ul/well into 384 well plates (Corning 3917) and incubated 12 h at 37 C and 5% CO2. Compounds and T3 (100nM final concentration) were added using a pin tool and plates were incubated 16 h incubation at 37 C and 5% CO2. Following incubation, plates were equilibrated at ambient temperature for 30 min, 20 ul of CellTiter-Glo (Promega) was added and luminescence was detected by an EnVision (PerkinElmer).
For `Cn1c(=O)[nH]c2nnc(-c3ccc(Cl)c(Cl)c3)nc2c1=O`, the Potency was “inactive”. With `O=c1cc(C23CC4CC(CC(C4)C2)C3)[nH][nH]1` the Potency was “inactive”. In the case of `CC1=NN(c2ccc(F)cc2)C(=O)C1C(c1cccc(O)c1)c1c(C)[nH]n(-c2ccc(F)cc2)c1=O` (stereo not given), the Potency is reported as “inactive”. In the case of `N/C(Cc1cccc2ccccc12)=N\OC(=O)c1cccs1`, the Potency is reported as “inactive”. For `COC(=O)c1ccccc1-c1ccc(C(c2c(C)[nH][nH]c2=O)c2c(C)[nH][nH]c2=O)o1`, the Potency was “inactive”. With `Nc1cc(N)c(OCC(F)(F)F)cc1OCC(F)(F)F` the Potency was 14.1 µM (active). In the case of `CCCCOc1ccc(C(=O)CCN2CCOCC2)cc1`, the Potency is reported as “inactive”. For `CCCCCCN=CC1=C(O)CC(C)(C)CC1=O`, the Potency was “inactive”. With `CCCc1nc2c(=O)n(C)c(=O)nc-2n(C)n1` the Potency was 0.794 µM (active). With `CC1(C)CC(=O)C(N=Nc2cccc(S(=O)(=O)N3CCOCC3)c2)=C(O)C1` the Potency was “inactive”. For `CCOc1cc(N2CCOCC2)c(OCC)cc1NC(C)C(=O)N1CCN(CC)CC1` (stereo not given), the Potency was “inactive”. With `C=CCNC(=O)/C(C#N)=C/c1c(C)nn(-c2ccc(Cl)cc2)c1Cl` the Potency was “inactive”. In the case of `CC(NC(=O)Nc1ccc(O)cc1)(C(F)(F)F)C(F)(F)F`, the Potency is reported as “inactive”. With `CC1=NN(Cc2ccccc2)C(=O)C1` the Potency was “inactive”. With `CC(=O)NC1N=C(C)N(c2ccccc2)C1=O` (stereo not given) the Potency was “inactive”. With `Cc1ccc(-c2nc(S(=O)(=O)c3ccc(F)cc3)c(SCC(=O)NCC3CCCO3)o2)cc1` (stereo not given) the Potency was “inactive”. With `Nc1cnccc1C(=O)O` the Potency was “inactive”. In the case of `COc1ccc2ccc3c(c2c1)N=CC1(O3)N(C)c2ccccc2C1(C)C` (stereo not given), the Potency is reported as “inactive”. In the case of `CCOc1cc(C(c2c(C)[nH][nH]c2=O)c2c(C)[nH][nH]c2=O)ccc1OC(=O)c1cccc([N+](=O)[O-])c1`, the Potency is reported as “inactive”. In the case of `Cc1cc(N=Cc2c(O)ccc3ccccc23)no1`, the Potency is reported as “inactive”. For `COn1c2c(c3c4nonc4ccc31)CCCC2`, the Potency was “inactive”. For `CN(C(=S)Nc1cccnc1)c1ccc(O)cc1`, the Potency was “inactive”. In the case of `Cc1nc2ccccc2n2c(O)c(CC(=O)O)cc12`, the Potency is reported as “inactive”. For `CC1(C)C(N(O)C(=O)Nc2ccc(Cl)cc2)N(c2ccc(Cl)cc2)C(=O)N1CC(=O)NN` (stereo not given), the Potency was “inactive”. With `Cc1cccc(Cn2c(C(=O)OC(C)C)cc3c2ccn3C)c1` the Potency was “inactive”. In the case of `CCSc1ncc(Cl)c(C(=O)Nc2nc3ccc(OC)cc3s2)n1`, the Potency is reported as “inactive”. With `CCOC(=O)c1cnc2nc(NCc3ccc(OC)c(OC)c3)[nH]n2c1=O` the Potency was “inactive”. With `CS(=O)(=O)c1ccc(C(=O)OCC(=O)NC(=O)C2CCCCC2)cc1[N+](=O)[O-]` the Potency was “inactive”. In the case of `Nc1c(C(=O)NCc2ccco2)c2nc3ccccc3nc2n1CCc1ccccc1`, the Potency is reported as “inactive”. For `O=C(NNc1cc(N2CCOCC2)nc(N2CCOCC2)n1)c1ccc([N+](=O)[O-])cc1`, the Potency was “inactive”. For `C=CCSc1nnc2n(-c3ccccc3OC)c(=O)c3c4c(sc3n12)CCC4`, the Potency was “inactive”. In the case of `N#Cc1c(NC(=O)c2ccccc2Cl)n(Cc2ccccc2)c2nc3ccccc3nc12`, the Potency is reported as “inactive”. For `CCc1ccc2c(c1)c1nc(C)sc1n2CC`, the Potency was “inactive”. In the case of `COc1ccc(C(=O)/C=C/Nc2ccc(S(=O)(=O)Nc3ncccn3)cc2)cc1`, the Potency is reported as “inactive”. In the case of `Cn1c(-c2ccc(=O)[nH]c2)nc2ccccc21`, the Potency is reported as “inactive”. For `O=C(O)C1C2C=CC(O2)C1C(=O)Nc1ccc(S(=O)(=O)N2CCc3ccccc32)cc1` (stereo not given), the Potency was “inactive”. For `Cc1c(C#N)c(O)n(CCO)c(=O)c1N=Nc1ccc2c(c1)COC2=O`, the Potency was “inactive”. In the case of `COc1cc(NC(C)CCCN)c2ncccc2c1` (stereo not given), the Potency is reported as 22.4 µM (active). In the case of `CCOc1cc(C(c2c(C)[nH][nH]c2=O)c2c(C)[nH][nH]c2=O)ccc1OS(=O)(=O)c1ccc(C)cc1`, the Potency is reported as “inactive”. In the case of `Cc1ccc2c(CC(=O)Nc3c(C(=O)c4ccc(F)cc4)oc4ccccc34)coc2c1C`, the Potency is reported as “inactive”.

— PubChem BioAssay AID1568 (National Center for Advancing Translational Sciences (NCATS), 2009)
